From paper PMC12136788
Residue numbers refer to the chain shown, from its start. Over roughly 24,000 sequences, “enrichment r” has its median near 0.99; the highest 2% begin near 3.7. What follows is part of a selection rich in the highest values, with near analogues and random picks from the rest.

T1: UNK ZnF1-3 (human, UniProt Q9C0B0 31-174)
T1 sequence: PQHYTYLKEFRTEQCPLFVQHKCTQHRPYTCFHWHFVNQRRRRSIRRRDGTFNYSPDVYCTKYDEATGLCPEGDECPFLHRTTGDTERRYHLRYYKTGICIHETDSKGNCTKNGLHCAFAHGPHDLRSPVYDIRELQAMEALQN

B1: 17505014_17509309_214_5pUTR_ENSMUSG00000019370_ENSMUST00000019514|mouse|control|control (ssRNA)
RNA: GGGAGUUCUACAGUCCGACGAUCCAUGGCGAGGCACCGGUAUCCGGAGCUCGGGGAUCGAGGUUACUCUGGCGGCGGCAGCAGCUGCAGCAGCUCGAGCUCCGCCGCGCGUCCGCGCCUCCACACUCUUUGCCCGCAGCGCGCCAACAGAGGAUUGAGCAUCA
B2: chr8:80553714:80553715:+_ENSG00000104435_ENST00000220876|hu_mus|motif|central (ssRNA)
RNA: GGGAGUUCUACAGUCCGACGAUCAGCCUCCAGCUUUUUCUGAAUCUCCUCCAGAGACAGGUCUUUCUUCUUUGGAGAAGCGGGAGUUCGUGGAGCUUCUGAGAUGGGAGAUGGUGGCUUCAAGAUCAGCUCAAAAGCCUGGCCCAACAGAGGAUUGAGCAUCA
B3: chr11:100577090:100577091:-_ENSMUSG00000019173_ENSMUST00000107364|mus_hu|motif|central (ssRNA)
RNA: GGGAGUUCUACAGUCCGACGAUCCUGCACUGACCCCACUGUCCCCAUAUACAAGGGUUGGGGGGCAAGAGCAUGUGGCGGCUCCCAGCAAGGGAAAAUGGGAGAGCAGUAGAAAGGGGAGGAAGUGGGAAGAGCAGAAGAUCACAACAGAGGAUUGAGCAUCA
B4: chr1:89687925:89687926:+_ENSMUSG00000026289_ENSMUST00000027512|mus_hu|FALSE|FALSE (ssRNA)
RNA: GGGAGUUCUACAGUCCGACGAUCCCAGGACAGGGCUGCAGGAGCCCAUGUGCUUCUUCUGAGGAGGGCACUGGGGUCCUCCCAGCCCUGAGAGCCCCGUCAGUACUGUGCCCACAGCACAGCUUUGCAUCCUUUGUCCACACUCAACAGAGGAUUGAGCAUCA
B5: chr3:33038425:33038426:-_ENSG00000170266_ENST00000307363|hu_mus|FALSE|FALSE (ssRNA)
RNA: GGGAGUUCUACAGUCCGACGAUCGGUGGGAGGUCAGGCAAGGCGGGGCUGCAAAGUCACCAGCAGGGUACACACAUUCCAGAAAUGUAGCUUCCAUUCUAGCACAACAAAGGUGAUCCGUGUAACCAGAGUAGAGCUGUGCUCCAACAGAGGAUUGAGCAUCA
B6: 105885974_105886094_2527_3pUTR_ENSG00000135966_ENST00000393359|human|control|control (ssRNA)
RNA: GGGAGUUCUACAGUCCGACGAUCCAGCAGCGUGUGAAAGAGUUGCUGGCGGUGGGGUGGGUCUCGGCCCUCGGAGCACCACAGGCAGUAGUCCUCGGCCGCUGCAAAGUCCUGCAGCUCGUGCACCAGGAUAUGCAGCGCCUUCAACAGAGGAUUGAGCAUCA
B7: chr11:30000241:30000242:-_ENSMUSG00000020315_ENSMUST00000011877|mus_hu|FALSE|FALSE (ssRNA)
RNA: GGGAGUUCUACAGUCCGACGAUCUAUUUCCAACACAGCCUCACAAAAUUGAGGAACAGUUUAAAUACUGAGAUCUAAUCUAUAUAAUUUCAUUAAAAAAAAAAUCUGGCCUUCCCUCUGCACCUCAAACUUUUGUAACUUGGACAACAGAGGAUUGAGCAUCA
B8: chr11:30000241:30000242:-_ENSMUSG00000020315_ENSMUST00000011877|mus_hu|motif|central (ssRNA)
RNA: B7 RNA with U75G, A76G, U80G, A81G
B9: chr18:77179482:77179483:+_ENSMUSG00000090000_ENSMUST00000026487|mus_mus|FALSE|FALSE (ssRNA)
RNA: GGGAGUUCUACAGUCCGACGAUCAAGUAUGCUCCAAUCCGGGAGUGCUCCUGCCUCUGAUAAUCUGAUCUACAAGUGCAACUACAAUUAAAAAAAAAAAAAAAUCAGAUAGAUAGAAACUCUGGUUUUAUUGUCAACUUUACUCAACAGAGGAUUGAGCAUCA
B10: chr17:65740002:65740003:+_ENSG00000130935_ENST00000581375|hu_hu|hu_hu_hu_mus_False|8_8 (ssRNA)
RNA: GGGAGUUCUACAGUCCGACGAUCAACAAAUCUUUCUUCCCUGGACGAACAGGAAGAUUCAUAUUAAAAAAAAUAUAUAUCCAUCAAGUUAGGUGUGGUGGCCACACCUUUACUCCCAGCACUUUGGGAAUAUAAUCUCUGAGUCAACAGAGGAUUGAGCAUCA
B11: chr10:112657927:112657928:+_ENSG00000150593_ENST00000280154|hu_hu|FALSE|FALSE (ssRNA)
RNA: GGGAGUUCUACAGUCCGACGAUCCAGAAAUGCCUUGUACCCAAAACAAGUGCUUAAAAAAAAAAAAAAAAAAAACUUGUGCUAACAACUCUUACAAUUCAGAUAUAUAUUUUUAUAACAUCUAAGACUGCAAGAGUUCUUAUACAACAGAGGAUUGAGCAUCA
B12: chr10:112657927:112657928:+_ENSG00000150593_ENST00000280154|hu_hu|motif|central (ssRNA)
RNA: B11 RNA with U82G, A83G
B13: chr21:44329077:44329078:+_ENSG00000160194_ENST00000354250|hu_hu|motif|central (ssRNA)
RNA: GGGAGUUCUACAGUCCGACGAUCCUCCCGGCCUGAGGAGGGCUGAGGCAUCCUGAAUUUUGAGAGUUCGAGGUUGAGGUCGGAGAAGGUGUACGUGCUGUAGUCAUGAUGCUGCAGGUUCUUGUAGGUAGUGUUGUCAAACGGCAACAGAGGAUUGAGCAUCA
B14: chr17:62500844:62500845:-_ENSG00000108654_ENST00000583239|hu_mus|motif|central (ssRNA)
RNA: GGGAGUUCUACAGUCCGACGAUCUUGAUAAAAAUUCUUCUCAAAUUUGGGCAGCUCAUCAAGAUUCCACUUCUUUUUAACGGGUUUCUCCCCAGGAUUUCCAAACUUCUUUCCAGAGAGGGGUCCUGUUCUACUCCCUCCAAACAACAGAGGAUUGAGCAUCA
B15: chr8:13019134:13019135:+_ENSMUSG00000031442_ENSMUST00000123811|mus_mus|FALSE|FALSE (ssRNA)
RNA: GGGAGUUCUACAGUCCGACGAUCUGGCUGACAGGGGCCUCCUGUUUCCAGAGAUCUCGGAGCACCAUCCCCUCCCAAACUAAGCAAGCCCAAGCAAAAAUAAAAAUUAAAAAUAAAAAAAAACCAAAAAACUUAGAGAUUUGCCAACAGAGGAUUGAGCAUCA
B16: chr5:116097646:116097647:+_ENSMUSG00000029518_ENSMUST00000031492|mus_mus|FALSE|FALSE (ssRNA)
RNA: GGGAGUUCUACAGUCCGACGAUCUAAAAAGCAUAAUUAGAAACUUUCAAUACAGAAAUAGUCCUAGCAAACCAUUUAAAAGUUGGUUGUUUGACAGGAGUUUCACAUCGGGCCCACCAGGGUACCAGUGUAGCCCUGAUUCUCCAACAGAGGAUUGAGCAUCA
B17: chr1:225611761:225611762:-_ENSG00000143815_ENST00000272163|hu_mus|hu_hu_hu_mus_True|18_78 (ssRNA)
RNA: GGGAGUUCUACAGUCCGACGAUCCCAGGCCAUCGGCCUCUGACCACUUCACCCUCAGCAAAUUUCCUACUUGGCAUUUUCUAAAAUUAGUCUGGCCGCGCUCCGGCGGGAACUCCAGACGGCUCCCGACAGUCACCAGCAGCCCAACAGAGGAUUGAGCAUCA
B18: chr2:115689366:115689367:-_ENSMUSG00000027210_ENSMUST00000074285|mus_mus|FALSE|FALSE (ssRNA)
RNA: GGGAGUUCUACAGUCCGACGAUCUCUUUGAAGAACAGUCCCCCAAAAUCAUAAUAAGAAUUGGCUUAUGAAGCACAAACUAUAAAGAUCUGUUUGAAACUAAAGGACACAUGGACGGGGGGAACAAAGGCCGGGCAUGAAAACCAACAGAGGAUUGAGCAUCA
B19: chr8:117868997:117868998:-_ENSG00000164754_ENST00000297338|hu_hu|motif|central (ssRNA)
RNA: GGGAGUUCUACAGUCCGACGAUCCACCCCUGCCUCAGAGAGGGCAGGGGGAUCAUCAAAGAUACCGCCAUCAUUAUUACGGAUAAGUUUGUCAUCUAAUAUUCCACCAUCAUUUCCUUCUCCAAAAUUAUCAUCCUUAUAUUGCAACAGAGGAUUGAGCAUCA
B20: chr11:93905761:93905762:+_ENSMUSG00000020859_ENSMUST00000103168|mus_mus|FALSE|FALSE (ssRNA)
RNA: GGGAGUUCUACAGUCCGACGAUCCGCUGGCACCCCGGUAGAAAUAGAAAAGUGCACAAGCAGCAAAACAGAGAGAGAUACUAAGAUCGCAGAAUUAAUGACCACCGCCCCGCCAACAAAGCCAAACACAAACAGCAGCAUGCACAACAGAGGAUUGAGCAUCA
B21: chr8:13019134:13019135:+_ENSMUSG00000031442_ENSMUST00000123811|mus_mus|motif|central (ssRNA)
RNA: B15 RNA with U80G, A81G
B22: chr8:86519384:86519385:+_ENSMUSG00000005469_ENSMUST00000005606|mus_mus|FALSE|FALSE (ssRNA)
RNA: GGGAGUUCUACAGUCCGACGAUCUAAAUUAGAUGCAUGGAACUCUAGGGCCCUCUGGCUGUUCGAUCCAACCCUCCCACCCCCAACCGGAAAAAAAAUAGAAAGAAAAAGAAAAAAUGAAAGAGAACCCAAGGGGCACAAGCACAACAGAGGAUUGAGCAUCA

These binders were tested against T1, UNK ZnF1-3 (assay: nsRBNS (natural sequence RNA bind-n-seq); RBNS binding buffer (assumed for nsRBNS): 25 mM Tris pH 7.5, 150 mM KCl, 3 mM MgCl2, 0.01% Triton X-100, 500 ug/ml BSA, 20 U/ml SUPERase-In, 4 C; UNK is unkempt and MSI1 is Musashi-1; names of the RNAs are library labels; protein concentration not given here; high values mean tight binding).

| Binder | binding signal |
| --- | --- |
| B1 | 0.975 enrichment R |
| B2 | 1.22 enrichment R |
| B3 | 1.93 enrichment R |
| B4 | 0.419 enrichment R |
| B5 | 1.42 enrichment R |
| B6 | 0.509 enrichment R |
| B7 | 4.16 enrichment R |
| B8 | 3.58 enrichment R |
| B9 | 2.98 enrichment R |
| B10 | 1.12 enrichment R |
| B11 | 3.61 enrichment R |
| B12 | 4.04 enrichment R |
| B13 | 1.5 enrichment R |
| B14 | 1.28 enrichment R |
| B15 | 21.6 enrichment R |
| B16 | 0.472 enrichment R |
| B17 | 1.27 enrichment R |
| B18 | 2.13 enrichment R |
| B19 | 1.12 enrichment R |
| B20 | 2.57 enrichment R |
| B21 | 14.4 enrichment R |
| B22 | 6.04 enrichment R |
